In PubChem BioAssay (NCATS):
Records with an inconclusive call do not appear. Entries that show only a call come without a potency. Active and inactive are the calls of the source. Calls follow the shape of the dose curve; as a rule, active = well fitted curve in the direction sought with a large enough effect; inconclusive = small, poorly fitted or top-dose-only effect, or another doubt; inactive = no such curve, though single readings can be large; an effect the other way counts as inactive or inconclusive.

Legend:
[1] = molecular target: Aldehyde dehydrogenase, mitochondrial (Homo sapiens) (UniProt P05091); test: qHTS for Inhibitors of the Aldehyde Dehydrogenase Family (ALDH2) Primary screen (AID 2061308); also: nearly all actives have a fitted effect of over 55% in size
[2] = molecular target: Retinaldehyde dehydrogenase 3 (Homo sapiens) (UniProt P47895); test: qHTS for Inhibitors of the Aldehyde Dehydrogenase Family (ALDH1A3) Primary screen (AID 2061315)

## c1coc(CNc2nc(-c3cccs3)nc3ccccc23)c1
[1]
  Potency: inactive
[2]
  Potency: inactive

## O=C(NCc1ccc(F)cc1)n1cc(P(=S)(c2ccccc2)c2ccccc2)c2ccccc21
[1]
  Potency: inactive
[2]
  Potency: inactive

## Cc1cc2c(s1)c1cnn(Cc3cc(F)ccc3F)c(=O)c1n2C
[1]
  Potency: inactive
[2]
  Potency: inactive

## CC(Cc1ccccc1)C(=O)Nc1ccc(Cl)cc1C(=O)O (stereo not given)
[1]
  Potency: inactive
[2]
  Potency: inactive

## COc1ccc(-c2nnc3n2N=C(c2cc(OC)ccc2OC)CS3)c(OC)c1
[1]
  Potency: inactive
[2]
  Potency: inactive

## O=C(Nc1ccccc1)Nc1nc(Nc2cc(F)cc(F)c2)nc(NC2CCCC2)n1
[1]
  Potency: inactive
[2]
  Potency: inactive

## CC(C)(O)C1Cc2c(ccc(C(=O)CCc3ccccc3)c2O)O1 (stereo not given)
[1]
  Potency: inactive
[2]
  Potency: inactive

## O=C(Cn1cc(CNCc2ccccc2)nn1)Nc1cc(C(F)(F)F)ccc1Cl
[1]
  Potency: inactive
[2]
  Potency: inactive

## Cc1ccc(-c2ccc(=O)n(CC(=O)NCCc3ccccc3)n2)cn1
[1]
  Potency: inactive
[2]
  Potency: inactive

## Fc1ccc(-c2ccc(Nc3nc(-c4ccncc4)nc4ccccc34)cc2F)c(F)c1
[1]
  Potency: inactive
[2]
  Potency: inactive

## O=C(Nc1ccc2ccccc2c1)Nc1nnc(-c2ccc(O)cc2)s1
[1]
  Potency: inactive
[2]
  Potency: inactive

## Cc1nc(NCc2ccccc2)c2nc(-c3ccccc3)n(CCN3CCOCC3)c2n1
[1]
  Potency: inactive
[2]
  Potency: inactive

## Cc1ccc(OCCn2c(CCNC(=O)c3ccccn3)nc3ccccc32)cc1
[1]
  Potency: inactive
[2]
  Potency: inactive

## Cc1cc(-c2nnc3n2CCCCC3)c(C)n1-c1ccc(C(F)(F)F)cc1
[1]
  Potency: inactive
[2]
  Potency: inactive

## O=C1Nc2ccccc2/C1=C\c1cc(Br)c(O)c(Br)c1
[1]
  Potency: inactive
[2]
  Potency: inactive
